Screens: PubChem BioAssay, National Center for Advancing Translational Sciences (NCATS)
Hits are enriched below; roughly 10% of the tested compounds scored in any of these assays.
CtBP-E1A blk = qHTS Assay for Inhibitors of the CtBP/E1A Interaction | AID 651724, 2012 | CtBP / adenovirus E1A interaction (AlphaScreen) | AlphaScreen GST-E1A/His-CtBP binding, 1536-well; active compounds read low | actives 0.49% (n = 340,000) | activity change, % (no concentration beside the values); in the data active means activity change below about -65%; inconclusive means mostly about -30% to -63%; further: on the % scale 0 is the no-effect control and ±100 the full control effect
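AlphaScreen with 125 nM GST-E1A and 125 nM His-CtBP (5X stocks) in Tris pH 8.0, 300 mM NaCl, BSA, Tween 20, TCEP. Compounds preincubated 2 h at 37 deg C, then glutathione donor/nickel acceptor beads added for 1 h at 37 deg C in dark.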
Six1-Eya2 inh = qHTS Assay for Inhibitors of the Six1/Eya2 Interaction; Homeobox protein SIX1 (Homo sapiens) + Protein phosphatase EYA2 (Homo sapiens), …; AlphaScreen GST-Six1/His-Eya2 binding, biochemical; active compounds read low; activity change, % (no concentration beside the values); actives 0.56% (n = 360,000); in the data active means activity change below about -65%; inconclusive means mostly about -30% to -63%; further: on the % scale 0 is the no-effect control and ±100 the full control effect
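Homogeneous AlphaScreen proximity assay pairing GST-Six1 with His-tagged Eya2 (added as 5X mix: 250 nM and 500 nM) in 50 mM Tris pH 8.0, 300 mM NaCl, 1 mM TCEP. Glutathione donor and nickel acceptor beads; 1 h, 37 °C, dark.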
HP1b chromo inh = HTS for Inhibitors of HP1-beta Chromodomain Interactions with Methylated Histone Tails; Chromobox protein homolog 1 (Homo sapiens), P83916; AlphaScreen HP1-beta / biotin-H3K9me3 peptide binding; Potency, µM (series often up to 114 µM), without a hit: at the top dose activity change, negative = inhibition, hits mostly inhibitors; actives 0.56% (n = 390,000); AID 540317, 2011; further: potency means the concentration at half of the fitted maximal effect; nearly all actives have a fitted effect of over 70% in size
Target sequence (P83916 whole entry, looked up): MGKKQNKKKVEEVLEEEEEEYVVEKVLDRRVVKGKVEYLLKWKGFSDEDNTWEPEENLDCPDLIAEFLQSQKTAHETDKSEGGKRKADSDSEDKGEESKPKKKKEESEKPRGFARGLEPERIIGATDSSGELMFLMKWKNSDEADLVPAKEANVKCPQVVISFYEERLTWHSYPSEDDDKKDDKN
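AlphaScreen: HP1-beta (50 nM) preformed 30 min with biotin-H3(1-18)K9me3 peptide (50 nM) in PBS pH 7.4, 0.01% Tween-20. Compound added for 30 min at RT, then streptavidin donor/nickel chelate acceptor beads (10 ug/mL) for 30 min.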
JMJD2A Tudor inh = qHTS Assay for Inhibitors of JMJD2A-Tudor Domain; Lysine-specific demethylase 4A (Homo sapiens), O75164; AlphaScreen JMJD2A-Tudor / H3K4me3 peptide binding; Potency, µM (doses to about 114 µM), inactives show top-dose activity change, negative = inhibition, usual class: inhibitors; actives 4.4% (n = 390,000); further: potency means the concentration at half of the fitted maximal effect; on the % scale 0 is the no-effect control and ±100 the full control effect; nearly all actives have a fitted effect of over 50% in size
G9a block = qHTS Assay for Inhibitors of Histone Lysine Methyltransferase G9a. Histone-lysine N-methyltransferase EHMT2 (Homo sapiens), Q96KQ7. G9a H3K9 monomethylation, AlphaScreen, 2 h. Potency, µM (doses to about 102 µM), for inactives: top-dose activity, negative = inhibition, hits mostly inhibitors. actives 8.8% (n = 350,000). AID 504332, 2011; further: potency means the concentration at half of the fitted maximal effect; on the % scale 0 is the no-effect control and ±100 the full control effect; nearly all actives have a fitted effect of over 75% in size
Target sequence (Q96KQ7 913-1193 limits assumed): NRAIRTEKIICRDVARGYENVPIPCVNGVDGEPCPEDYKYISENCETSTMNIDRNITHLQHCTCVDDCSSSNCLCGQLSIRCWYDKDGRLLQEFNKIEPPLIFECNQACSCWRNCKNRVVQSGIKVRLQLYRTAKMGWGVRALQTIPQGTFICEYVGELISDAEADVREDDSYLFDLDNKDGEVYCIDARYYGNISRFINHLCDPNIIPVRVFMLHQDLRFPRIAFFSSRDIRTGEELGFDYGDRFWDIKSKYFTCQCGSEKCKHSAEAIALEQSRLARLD
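Quantitative HTS format: methyltransferase activity on a biotin-tagged H3K9 peptide is measured by AlphaScreen, using a rabbit anti-monomethyl-H3K9 antibody with streptavidin donor and anti-IgG acceptor beads. Final levels are 20 nM enzyme, 500 nM peptide, 20 uM SAM; 2 h RT.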
BAZ2B block = qHTS Assay for Inhibitors of BAZ2B. Bromodomain adjacent to zinc finger domain protein 2B (Homo sapiens), Q9UIF8. actives 4.4% (n = 360,000). AlphaScreen BAZ2B-H3K14Ac peptide displacement. Potency, µM (highest dose often 114 µM), for inactives: at the highest dose activity change, negative = inhibition, actives largely listed as inhibitors; further: potency means the concentration at half of the fitted maximal effect; on the % scale 0 is the no-effect control and ±100 the full control effect; nearly all actives have a fitted effect of over 60% in size
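AlphaScreen displacement of biotin-H3(5-23)K14Ac peptide (50 nM final) from BAZ2B (50 nM final) in PBS pH 7.4, 0.01% Tween-20; complex preformed 30 min RT, then compounds (top 110 uM) 30 min RT, beads 20 min dark.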
* hit, by the source's call; ? = inconclusive; · = no result given; [ ] = dose if it differs, or a comment. Unless noted, the call rests on the fitted dose curve; in most records, active means well fitted inhibition curve with a large enough effect; inconclusive means small, poorly fitted or top-dose-only effect; inactive means no such curve, though single readings can be large or run the other way.

SMILES	CtBP-E1A blk	Six1-Eya2 inh	HP1b chromo inh	JMJD2A Tudor inh	G9a block	BAZ2B block
COc1ccc(NC(=O)CSc2nc3c(oc4ccccc43)c(=O)n2Cc2ccco2)cc1Cl	·	·	37%	-17%	23%[59 µM]	4%
CN(C)c1ccc(N=Cc2nc(-c3ccccc3)oc2OC(=O)c2cccc(Br)c2)cc1	-18	-22	-22%	?	32µM*	35µM*
Cc1sc(-n2c(C)cc(/C=C3\SC(=S)NC3=O)c2C)c(C#N)c1C	-9	?	?	40µM*	?	86%
O=C(COc1ccc([N+](=O)[O-])cc1)Nc1nc(-c2ccccn2)cs1	-92*	-79*	9%	28µM*	35µM*	56µM*
CCN(CC)c1ccc(NC(=O)/C=C\c2ccccc2Cl)cc1	-8	?	-12%	?	3.5µM*	?
OC(C#Cc1ccccn1)c1cccs1 (stereo not given)	-16	-27	?	45µM*	-114%[12.7 µM]	7.1µM*
COc1ccc(NC(=O)CN2CCCN(S(=O)(=O)c3ccc(Br)cc3)CC2)c(OC)c1	·	·	4%	-20%	?	?
Cc1ccc(-n2nc3c(c2NC(=O)c2c(-c4ccccc4Cl)noc2C)CSC3)cc1	3	-4	18%	-24%	45µM*	0%
Cc1cc(C(=O)N/N=C/c2cccc([N+](=O)[O-])c2)c2ccccc2n1	-6	-9	22%	-9%	8%	-5%
Cc1cccc(NC(=O)CSc2nncn2C)c1	·	·	19%	-1%	-2%[59 µM]	-10%
COc1ccc(S(=O)(=O)Nc2cccc3ccc(O)cc23)cc1	5	0	4%	-13%	·	·
Oc1ccc(C=NNc2ccccn2)c(O)c1	-5	-91*	13%	20µM*	·	·
COc1cccc(/C(O)=C2/C(=O)C(=O)N(Cc3cccnc3)C2c2ccco2)c1 (stereo not given)	5	1	20%	?	45µM*	-34%
CC(C)(C)C(=O)C1=C(O)C(=O)N(Cc2ccccc2)C1c1ccccc1Cl (stereo not given)	·	-2	35%	-12%	-11%[0.501 µM]	2%
CCOC(=O)c1cc2c(=Cc3ccc(N(C)C)cc3)c3ccccc3n2[n+]1C	0	-69*	50µM*	25µM*	·	·
O=C(CCn1cnnn1)N1CCCC(Nc2ccc(F)c(F)c2)C1 (stereo not given)	7	28	36%	-1%	-46%	-5%
Fc1ccc(NC(=S)NCCN2CCOCC2)cc1	0	-1	-18%	-17%	-22%	-27%
Cc1nc(S(=O)(=O)N(C)Cc2ccccc2)c(C#N)c(C)c1Cl	1	11	53%	6%	7%[0.501 µM]	5%
COc1ccc(CCC(=O)N2CCCC(Nc3ccc(C)c(C)c3)C2)cc1OC (stereo not given)	-9	-9	-14%	?	45µM*	?
O=C(CC1N=C2c3ccccc3N=C(SCc3ccc(Cl)cc3)N2C1=O)NCc1ccco1 (stereo not given)	-18	-18	-12%	?	50µM*	?
Cc1ccc(CNc2nc(-c3ccco3)nn2C(=O)c2ccccc2[N+](=O)[O-])cc1	·	·	?	?	13µM*	8.9µM*
CCc1cccc(-n2c(=O)c3cccnc3n2CC(=O)NCc2ccc(C)cc2)c1	·	·	21%	-7%	-1%[59 µM]	-5%
COc1ccc(/C=C(\NC(=O)c2ccccc2)C(=O)NCc2cccnc2)cc1	10	2	15%	-7%	-12%	19%
Fc1cccc(CNC2CCN(CCc3ccccc3)CC2)c1	-4	2	35%	-19%	2%	-28%
Cc1cccc(/C=C2\CS/C(=C\c3cccc(C)c3)C2=O)c1	-1	-1	?	?	?	50µM*
SMILES	CtBP-E1A blk	Six1-Eya2 inh	HP1b chromo inh	JMJD2A Tudor inh	G9a block	BAZ2B block
CCCn1cc(S(=O)(=O)c2cc(C)ccc2C)c(=O)c2cc(F)c(N3CCCCCC3)cc21	·	·	17%	-19%	7%[59 µM]	-3%
CCc1ccc2nc(N(CCCN(C)C)C(=O)c3ccc(S(=O)(=O)N4CCCc5ccccc54)cc3)sc2c1	3	-29	?	45µM*	40µM*	?
COc1ccc(NC(=O)CSc2nc3[nH]ncc3c(=O)[nH]2)cc1OC	5	-6	34%	?	45µM*	-24%
Cc1c(C(=O)Nc2ccc(F)cc2F)oc2c1-c1nn(Cc3c(F)cccc3Cl)cc1CC2	·	·	28%	-8%	-14%[59 µM]	-1%
CCn1c(/C(C#N)=C/c2ccccc2Cl)nc2ccccc21	·	·	89%	37%	33%[59 µM]	22%
COc1ccc(-n2c(C)nc3cc(C(=O)O)ccc32)cc1	4	3	23%	-8%	-8%[12.7 µM]	5%
COC[C@H]1CCCN1c1ccc2c(c1)O[C@@H](COCc1ccccc1)CN([C@H](C)c1ccccc1)S2(=O)=O	-27	3	·	·	·	·
CS(=O)(=O)Nc1nnc(C2CCCC2)s1	-7	-1	-5%	-36%	50µM*	-24%
CNC(=O)c1ccc(C)c(NC(=O)C2=C(C)OCCS2)c1	6	2	35%	0%	?	7%
COc1ccccc1CNC(=O)CSc1cc(C)[nH]c(=O)n1	·	·	-6%	-11%	10%[59 µM]	-6%
COc1cccc(/C=C/C(=C2/C(=O)N(c3ccccc3)N=C2C)c2ccc(Br)cc2)c1OC	1	0	-21%	-31%	?	1.3µM*
Cc1ccc2c(c1)NC(=O)C(CC(=O)N(C)Cc1ccccc1)O2 (stereo not given)	1	-3	42%	-9%	50µM*	-2%
CC1CCN(Cc2c(O)ccc3c2O/C(=C\c2ccco2)C3=O)CC1	0	5	15%	-27%	5.6µM*	50µM*
CCCC(=O)NCc1nc2cccnc2n1Cc1ccc(F)cc1	·	·	25%[57 µM]	-11%	8%[59 µM]	4%
O=C1CC2(CCCC2)Oc2ccccc21	-14	-6	24%	1%	·	·
CCN(Cc1ccccc1)S(=O)(=O)c1ccc(N2CCCCS2(=O)=O)cc1	·	·	0%	-14%	7%[59 µM]	3%
COc1ccc(NC(=O)Cc2csc(NC(=O)Nc3ccccc3OC)n2)c(OC)c1	-8	-12	-16%	?	50µM*	?
CN(C)C(=O)c1cnc(Sc2ncc(C(F)(F)F)cc2Cl)n1C	29	23	54%	6%	56µM*	16%
